PubChem BioAssay (NCATS)
Values joined by “and” are separate entries in the source; they are usually repeats but may differ in a detail not shown here. Identical values can stand only once. Results filed as inconclusive are left out. Active and inactive are the calls of the source. Calls come from the whole dose curve; as a rule, active = well fitted curve in the direction sought with a large enough effect; inconclusive = small, poorly fitted or top-dose-only effect, or another doubt; inactive = no such curve, though single readings can be large; an effect the other way counts as inactive or inconclusive.

Key:
[1] = target: Cytochrome P450 3A7 (Homo sapiens) (UniProt P24462); assay: Cytochrome P450 family 3 subfamily A member 7 (CYP3A7) small molecule antagonists: luciferase biochemical qHTS assay (AID 1963596); note: % is set by controls: 0 for no effect and ±100 for the full control effect; nearly all actives have a fitted effect of over 40% in size
Method in brief: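 Luminescence read-out (relative luminescence units) after 20 min with detection reagent, which stops the reaction. Enzyme, proluciferin substrate and compound preincubated 10 min, RT; NADPH regeneration system then started 1 h reaction. Ketoconazole as positive control.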

[2] = Viability qHTS for spleen associated tyrosine kinase inhibitor (SYKi) naive MV4-11 cells (AID 1963823); note: nearly all actives have a fitted effect of over 40% in size; note: potency is the fitted concentration of half-maximal effect
Method in brief: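 Cells: MV4-11, SYK inhibitor naive, 500 per well. Treatment: library compounds, 72 hr, 37 C, 5% CO2. Read-out: CellTiter-Glo luminescence after 10 min RT.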

[3] = Viability qHTS for spleen associated tyrosine kinase inhibitor (SYKi) drug resistant MV4-11 cells (AID 1963824); note: nearly all actives have a fitted effect of over 35% in size; note: potency is the fitted concentration of half-maximal effect
Method in brief: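 SYK-inhibitor-resistant MV4-11 AML cells were seeded at 500 per well onto compound and cultured 72 hours (37 °C, 5% CO2). CellTiter-Glo was then added, and after 10 min at room temperature, luminescence gave viability.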

[4] = Quantitative highthroughput screen to assess conditional lethalithy of NOMO1 cells grown in RPMI1640 with untreated serum (RPMI+s) (AID 1963876); note: nearly all actives have a fitted effect of over 35% in size; note: potency is the fitted concentration of half-maximal effect;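 for Viability: 100% = DMSO wells and 0% = empty wells without cells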
Method in brief: (§1)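 Each medium arm—HPLM with 10% dialyzed FBS, or RPMI1640 with 5 mM glucose and 10% untreated or dialyzed FBS—was screened against an 11-point, 3-fold compound titration for 48 h at 37 °C, with CellTiter-Glo luminescence as endpoint.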

[5] = Quantitative highthroughput screen to assess conditional lethalithy of NOMO1 cells grown in RPMI1640 with dialyzed fetal bovine serum (RPMI+ds) (AID 1963877); note: nearly all actives have a fitted effect of over 30% in size; note: potency is the fitted concentration of half-maximal effect;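 for Viability: series mostly up to about 46 µM; 100% = DMSO control wells and 0% = empty wells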
Method in brief: as §1

[6] = Quantitative highthroughput screen to assess conditional lethalithy of NOMO1 cells grown in Human Plasma-Like Medium with dialyzed fetal bovine serum (HPLM+ds) (AID 1963878); note: nearly all actives have a fitted effect of over 35% in size; note: potency is the fitted concentration of half-maximal effect;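 for Viability: 100% = DMSO wells and 0% = empty wells on each plate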
Method in brief: as §1

[7] = Quantitative highthroughput screen to assess conditional lethalithy of P12 Ichikawa cells grown in Human Plasma-Like Medium with dialyzed fetal bovine serum (HPLM+ds) (AID 1963879); conditions: Potency: viability; note: nearly all actives have a fitted effect of over 35% in size; note: potency is the fitted concentration of half-maximal effect; for Viability: series mostly up to about 46 µM
Method in brief: as §1

[8] = Quantitative highthroughput screen to assess conditional lethalithy of P12 Ichikawa cells grown in RPMI1640 with dialyzed fetal bovine serum (RPMI+ds) (AID 1963880); conditions: Potency: P12-Ichikawa viability; note: nearly all actives have a fitted effect of over 35% in size; note: potency is the fitted concentration of half-maximal effect;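 for Viability: 100% = DMSO wells and 0% = empty wells on each plate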
Method in brief: as §1

[9] = Quantitative highthroughput screen to assess conditional lethalithy of P12 Ichikawa cells grown in RPMI1640 with untreated serum (RPMI+s) (AID 1963881); conditions: Potency: viability; note: nearly all actives have a fitted effect of over 35% in size; note: potency is the fitted concentration of half-maximal effect;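 for Viability: series mostly up to about 46 µM; 100% = DMSO wells and 0% = empty wells without cells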
Method in brief: as §1

[10] = Quantitative highthroughput screen to assess conditional lethalithy of SEM cells grown in RPMI1640 with unreated serum (RPMI+s) (AID 1963883); note: nearly all actives have a fitted effect of over 35% in size; note: potency is the fitted concentration of half-maximal effect;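 for Viability: 100% = DMSO wells and 0% = empty wells without cells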
Method in brief: as §1

[11] = Quantitative highthroughput screen to assess conditional lethalithy of SEM cells grown in RPMI1640 with dialyzed fetal bovine serum (RPMI+ds) (AID 1963884); note: nearly all actives have a fitted effect of over 35% in size; note: potency is the fitted concentration of half-maximal effect;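 for Viability: series mostly up to about 46 µM; 100% = DMSO control wells and 0% = empty wells without cells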
Method in brief: as §1

[12] = Cellular viability qHTS for adrenocortical cancer (ACC) cell line SW-13 (AID 1963989); conditions: SW-13 ACC cells viability, CellTiter-Glo, 48 h; activity (max response): active compounds read low; note: nearly all actives have a fitted effect of over 65% in size; note: potency is the fitted concentration of half-maximal effect;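 for activity (max response): cells grown in serum-free medium with ITS supplement; % is set by controls: 0 for no effect and ±100 for the full control effect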
Method in brief: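 Compound titrations (up to 46 uM final, in DMSO) were applied to SW-13 cells for 48 h at 37C/5% CO2. Reading used CellTiter-Glo after 20 min at room temperature; fitted curves yielded IC50 and efficacy.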

[13] = Cellular viability qHTS for adrenocortical cancer (ACC) cell line NCI-H295R (AID 1963990); note: nearly all actives have a fitted effect of over 60% in size; note: potency is the fitted concentration of half-maximal effect
Method in brief: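 Readout: CellTiter-Glo luminescence, 20 min RT. Exposure: 48 h, 37C/5% CO2. Cells: NCI-H295R, ITS-DMEM serum-free. Range: up to 46 uM. Analysis: 4PL fit, IC50 plus efficacy.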

[14] = Quantitative highthroughput screen to assess conditional lethalithy of SEM cells grown in Human Plasma-Like Medium with dialyzed fetal bovine serum (HPLM+ds) (AID 1963882); note: nearly all actives have a fitted effect of over 35% in size; note: potency is the fitted concentration of half-maximal effect; for Viability: series mostly up to about 46 µM
Method in brief: as §1

Cytochrome P450 3A7 (Homo sapiens), sequence (P24462 whole entry, looked up): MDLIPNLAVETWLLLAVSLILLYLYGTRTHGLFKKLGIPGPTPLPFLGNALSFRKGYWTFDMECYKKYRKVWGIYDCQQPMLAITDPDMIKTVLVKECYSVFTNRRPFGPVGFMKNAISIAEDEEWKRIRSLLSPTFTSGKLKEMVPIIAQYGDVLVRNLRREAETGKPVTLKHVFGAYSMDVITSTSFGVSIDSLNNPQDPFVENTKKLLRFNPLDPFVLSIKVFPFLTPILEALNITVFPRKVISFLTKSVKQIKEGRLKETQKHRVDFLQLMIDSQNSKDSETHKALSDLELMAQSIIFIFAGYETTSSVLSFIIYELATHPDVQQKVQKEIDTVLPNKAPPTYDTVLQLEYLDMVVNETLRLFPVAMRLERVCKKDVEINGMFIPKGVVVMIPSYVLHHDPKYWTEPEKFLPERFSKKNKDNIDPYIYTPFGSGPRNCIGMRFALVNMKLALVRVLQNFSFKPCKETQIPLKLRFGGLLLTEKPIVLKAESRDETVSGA

COC(=O)c1ccc(N2CCN(C)CC2)c(NC(=O)c2cccc(OC)c2)c1
inactive: Potency [1] | Potency [2] | Potency [3]

COc1ccc(-c2ccc(-c3cn(C(=O)N4CCCCC4c4ccccc4)nn3)cc2)cc1 (centres undefined)
inactive: Potency [1] | Potency [2]
active: Potency [3] 0.517 µM

COc1cc(N2CCOCC2)ccc1Nc1ncc(Cl)c(Nc2ccccc2NS(C)(=O)=O)n1
inactive: Potency [1]
active: Potency [2] 0.103 µM | Potency [3] 0.206 µM

CCNC(=O)Nc1ccc(-c2nc3c(c(N4CCOC[C@@H]4C)n2)CCN(c2ncccn2)C3)cc1
inactive: Potency [1]
active: Potency [2] 0.13 µM | Potency [3] 0.164 µM

CNC(=O)Nc1ccc(OC)c(NC(=O)NC(=O)c2cc(F)c(F)cc2Cl)c1
inactive: Potency [1] | Potency [2] | Potency [3]

COc1ccc(C(=O)Nc2ncc(-c3ccc(C(=O)O)cc3)s2)cc1
active: Potency [2] 0.461 µM | Potency [3] 0.461 µM
inactive: Potency [1]

COc1ccnc(CCc2nc3ncccc3[nH]2)c1
inactive: Potency [1] | Potency [2] | Potency [3]

N[C@@H](CC(=O)N1CCn2c(nnc2C(F)(F)F)C1)Cc1[nH]nc2c(F)c(F)ccc12
inactive: Potency [1] | Potency [2] | Potency [3]

C=CC(=O)N1CCN(C(=O)c2cc(-c3cc(Cl)ccc3Cl)c(Cl)cc2OC)CC1
inactive: Potency [1]
active: Potency [2] 8.2 µM | Potency [3] 6.51 µM

FC(F)(F)Oc1ccc(-c2ccc3nnc(C(F)(F)F)n3c2)cc1
inactive: Potency [1] | Potency [2] | Potency [3]

CN(C)CCCNc1nc(CN2CCN(C(c3ccc(Cl)cc3)c3ccc(Cl)cc3)CC2)nc2ccccc12
inactive: Potency [1]
active: Potency [2] 2.06 µM | Potency [3] 3.26 µM

COc1ccc(-c2cnc(-c3cccc4c3-c3ccccc3C4=O)o2)cc1
inactive: Potency [1]
active: Potency [2] 0.0893 µM | Potency [3] 0.0709 µM

NC(=O)c1ccc([N+](=O)[O-])cc1Cl
inactive: Potency [1] | Potency [2] | Potency [3]

CN(C)c1ccc(C2O[C@@H](c3ccccc3)C[C@H](c3ccccc3)O2)cc1 (some centres undefined)
inactive: Potency [1] | Potency [2] | Potency [3]

C[C@@H](O)[C@H](NC(=O)c1ccc(C#Cc2ccc(CN3CCOCC3)cc2)cc1)C(=O)NO
active: Potency [2] 23.1 µM | Potency [3] 23.1 µM
inactive: Potency [1]

O=C(Nc1cccnn1)N1CCN(c2nccc(-c3ccc(F)c(F)c3)n2)CC1
inactive: Potency [1] | Potency [2] | Potency [3]

COc1ccc(C(=O)NCc2cc(C(C)C)no2)cc1OC1CCN(C)CC1
inactive: Potency [1] | Potency [2] | Potency [3]

O=C(Nc1cccc(C(F)(F)F)c1)Nc1ccc(Br)cc1-c1nn[nH]n1
inactive: Potency [1] | Potency [2] | Potency [3]

CNC1CN(c2ccc3c(=O)c(C(=O)O)cn(-c4nccs4)c3n2)CC1OC (centres undefined)
active: Potency [2] 0.422 µM | Potency [3] 0.376 µM
inactive: activity change, negative = inhibition [1] 23% [at 11.5 µM]

O=C(O)CCC(=O)O
inactive: Potency [1] | Potency [2] | Potency [3]

CC(C)c1cccc(C(C)C)c1NC(=O)Nc1ccc(Sc2ccc([N+](=O)[O-])cc2)cc1
inactive: Potency [1]
active: Potency [2] 7.31 µM | Potency [3] 5.17 µM

C1N2CN3CN1CN(C2)C3
inactive: Potency [1] | Potency [2] | Potency [3]

CN(C)S(=O)(=O)c1ccc(NC(=S)N2CCC(C(O)(c3ccccc3)c3ccccc3)CC2)cc1
inactive: Potency [1]
active: Potency [2] 16.4 µM | Potency [3] 18.4 µM

O=C(O)CC1CCC(c2ccc(NC(=O)c3nnc(Nc4ccc(F)c(F)c4)o3)cc2)CC1 (centres undefined)
inactive: Potency [1] | Potency [2] | Potency [3]

Nc1nc(O)c(C2=C3C(=Nc4ccccc43)C(=O)NCC2)[nH]1
inactive: Potency [1]
active: Potency [2] 0.461 µM | Potency [3] 1.16 µM

CN(C)CC(=O)Nc1ccc2[nH]c(=O)c3ccccc3c2c1
inactive: Potency [1]
active: Potency [2] 20.6 µM | Potency [3] 20.6 µM

O=C1NC(=Nc2ccccc2F)S/C1=C\c1ccc(C(=O)O)cc1
inactive: Potency [1] | Potency [2] | Potency [3]

COc1ccc(-c2ccc3cc(C(=O)O)ccc3c2)cc1C12CC3CC(CC(C3)C1)C2
inactive: Potency [1] | Potency [4] | Potency [5] | Potency [6] | Potency [7] | Potency [8] | Potency [9] | Potency [10] | Potency [11] | activity (max response) [12] -2.5% and -9.37% | Potency [13]
active: Potency [2] 0.211 µM | Potency [3] 1.32 µM

CCC1(O)CC2c3cc(OC)c(OC)cc3CCN2CC1CC(C)C (centres undefined)
inactive: Potency [1] | Potency [2] | Potency [3]

CCN(CC)Cc1ccc(C(=O)N(CCc2ccccc2OC)[C@@H]2CCNC2)cc1
inactive: Potency [1]
active: Potency [2] 3.17 µM | Potency [3] 3.17 µM

CN(C)CCc1c[nH]c2ccc(C[C@H]3COC(=O)N3)cc12
active: Potency [4] 16.6 µM | Potency [5] 20.9 µM | Potency [6] 13.2 µM | Potency [7] 7.43 µM | Potency [8] 10.5 µM | Potency [9] 10.5 µM | Potency [14] 9.35 µM | Potency [10] 4.69 µM | Potency [11] 9.35 µM
inactive: Potency [1] | Potency [2] | Potency [3] | activity (max response) [12] 12.9% | Potency [13]

O=NN(CCCl)C(=O)NC1CCCCC1
inactive: Potency [1] | Potency [2] | Potency [3] | Potency [4] | Potency [5] | Potency [6] | Potency [7] | Potency [8] | Potency [9] | Potency [14] | Potency [10] | activity (max response) [12] 15.5% and -13.1% | Potency [13]

COC(=O)C1=C(C)NC(C)=C(C(=O)OCCN2CCN(C(c3ccccc3)c3ccccc3)CC2)C1c1cccc([N+](=O)[O-])c1 (centres undefined)
active: Potency [2] 11.9 µM | Potency [3] 6.68 µM | Potency [12] 4.47 µM | Potency [13] 3.98 µM
inactive: Potency [1] | Potency [4] | Potency [5] | Potency [6] | Potency [7] | Potency [8] | Potency [9] | Potency [14] | Potency [10] | Potency [11]

O=C(NC(Cc1cc(=O)[nH]c2ccccc12)C(=O)O)c1ccc(Cl)cc1 (centres undefined)
inactive: Potency [1] | Potency [2] | Potency [3] | Potency [4] | Potency [5] | Potency [6] | Potency [7] | Potency [8] | Potency [9] | Potency [14] | Potency [10] | Potency [11] | activity (max response) [12] 7.09% and -3.01% | Potency [13]

CC(=O)OCC(CCn1cnc2cnc(N)nc21)COC(C)=O
inactive: Potency [1] | Potency [2] | Potency [3] | Potency [4] | Potency [5] | Potency [6] | Potency [7] | Potency [8] | Potency [9] | Potency [14] | Potency [10] | Potency [11] | activity (max response) [12] 5.15% and -10.4% | Potency [13]
